In PubChem BioAssay (EPA / NIEHS):
The source made the active and inactive calls. Rule for the calls: active = hit-call score of the fitted dose curve at least 0.9, where 1 is the maximum; inactive = score below 0.9.

Tests used:
[1] = molecular target: Transcription factor E2F1 (Homo sapiens) (UniProt Q01094); experiment: ATG_E2F_CIS: Attagene CIS-FACTORIAL HepG2 Assay for human E2F Transcription Factor 1 (AID 2282935); settings: HepG2 Attagene cis-reporter, E2F reporter RNA transcripts; actives raise or lower the signal
Sequence of Transcription factor E2F1 (Homo sapiens) (Q01094 whole entry, looked up): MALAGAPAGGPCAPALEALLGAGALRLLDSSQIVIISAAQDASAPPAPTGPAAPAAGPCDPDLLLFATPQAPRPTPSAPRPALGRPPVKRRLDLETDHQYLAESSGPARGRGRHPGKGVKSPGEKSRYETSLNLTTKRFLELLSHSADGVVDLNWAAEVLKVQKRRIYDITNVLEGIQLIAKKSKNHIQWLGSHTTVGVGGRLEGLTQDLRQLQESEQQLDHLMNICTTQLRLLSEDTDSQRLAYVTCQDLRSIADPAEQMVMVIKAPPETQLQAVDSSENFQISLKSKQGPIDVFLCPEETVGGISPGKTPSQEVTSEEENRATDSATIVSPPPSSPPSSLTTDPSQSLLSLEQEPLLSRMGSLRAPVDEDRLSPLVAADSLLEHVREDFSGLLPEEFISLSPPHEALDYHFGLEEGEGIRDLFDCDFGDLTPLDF
Procedure, shortened: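 Total RNA from 24 h-treated, reporter-transfected HepG2 cells undergoes DNase I treatment, oligo(dT) reverse transcription, PCR and 6-FAM primer extension before capillary electrophoresis.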

[2] = ATG_E_Box_CIS: Attagene CIS-FACTORIAL HepG2 Assay for human Enhancer Box (E-box) (AID 2282936); settings: HepG2 E-box cis-reporter transcription, actives raise or lower the signal
Procedure, shortened: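 DMSO served as negative control and baseline for bidirectional fitting. Human hepatoma HepG2 cells, transiently transfected with cis-reporter constructs, were dosed 24 h; reporter mRNA read by RT-PCR and capillary electrophoresis.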

[3] = ATG_M_61_CIS: Attagene CIS-FACTORIAL HepG2 Assay for M61 Transcription Factor (Internal Marker) (AID 2282937); settings: HepG2 Attagene CIS-FACTORIAL M61 internal marker reporter; actives raise or lower the signal
Procedure, shortened: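 Endogenous transcription factor activity in HepG2 is read through transiently transfected cis-element reporter units. After 24 h dosing, RNA undergoes reverse transcription, PCR and primer extension with 6-FAM before capillary electrophoresis; DMSO-referenced bidirectional fit.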

[4] = ATG_EGR_CIS: Attagene CIS-FACTORIAL HepG2 Assay for human Early Growth Response 1 (EGR1) (AID 2282938); settings: HepG2 Attagene CIS-FACTORIAL EGR reporter mRNA; actives raise or lower the signal
Procedure, shortened: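 Activity is taken as induction or loss of reporter mRNA versus DMSO, fitted bidirectionally. Transcripts from cis-regulated reporter units in transiently transfected HepG2 were measured after 24 h by RT-PCR with capillary electrophoresis.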

[5] = ATG_M_19_CIS: Attagene CIS-FACTORIAL HepG2 Assay for M19 Transcription Factor (Internal Marker) (AID 2282939); settings: HepG2 Attagene CIS-FACTORIAL M19 internal marker reporter; actives raise or lower the signal
Procedure, shortened: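 Background-control endpoint from a multiplexed HepG2 reporter panel. Cells carrying cis-regulated reporter constructs are treated 24 h, then reporter transcripts are amplified, fluorescently labelled and sized by capillary electrophoresis. DMSO defines baseline.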

[6] = ATG_ERE_CIS: Attagene CIS-FACTORIAL HepG2 Assay for Estrogen Response Element (ERE) (AID 2282940); settings: HepG2 ERE cis-reporter, Attagene RNA transcript; actives raise or lower the signal
Procedure, shortened: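 Cells used were human hepatoma HepG2, transfected with multiple reporter transcription units under cis-regulatory promoters. Reporter mRNA, read 24 h post-dosing via fluorescent RT-PCR products on capillary electrophoresis, was fitted bidirectionally relative to DMSO.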

[7] = ATG_Ets_CIS: Attagene CIS-FACTORIAL HepG2 Assay for human Erythroblast Transformation Specific (ETS) (AID 2282941); settings: HepG2 ETS cis-reporter transcription, actives raise or lower the signal
Procedure, shortened: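 HepG2 cells transfected with multiple cis-regulated reporter units measuring endogenous ETS-driven transcription, 24 h after dosing. Reporter mRNA quantified by RT-PCR with capillary electrophoresis; bidirectional fit relative to DMSO.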

[8] = molecular target: Hepatocyte nuclear factor 3-beta (Homo sapiens) (UniProt Q9Y261); experiment: ATG_FoxA2_CIS: Attagene CIS-FACTORIAL HepG2 Assay for human Forkhead box A2 (FOXA2) (AID 2282942); settings: HepG2 cis-reporter transcription factor activity, 24 h; actives raise or lower the signal
Sequence of Hepatocyte nuclear factor 3-beta (Homo sapiens) (Q9Y261 whole entry, looked up): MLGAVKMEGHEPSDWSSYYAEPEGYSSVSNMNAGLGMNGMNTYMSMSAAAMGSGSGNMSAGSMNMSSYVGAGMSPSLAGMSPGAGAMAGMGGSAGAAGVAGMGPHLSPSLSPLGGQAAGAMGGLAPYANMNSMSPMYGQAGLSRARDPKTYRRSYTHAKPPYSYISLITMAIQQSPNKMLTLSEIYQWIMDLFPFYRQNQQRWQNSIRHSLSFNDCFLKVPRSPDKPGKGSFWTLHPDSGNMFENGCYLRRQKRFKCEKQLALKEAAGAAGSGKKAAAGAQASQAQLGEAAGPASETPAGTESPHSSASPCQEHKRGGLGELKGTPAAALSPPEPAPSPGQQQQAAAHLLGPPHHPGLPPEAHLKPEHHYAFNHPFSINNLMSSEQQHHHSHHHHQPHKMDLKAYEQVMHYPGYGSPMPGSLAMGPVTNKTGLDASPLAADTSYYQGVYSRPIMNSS
Procedure, shortened: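 Reporter transcript induction is measured by fluorescence after capillary electrophoresis of RT-PCR products from HepG2 cells exposed 24 h. Cis-regulated reporter units report endogenous factor activity; curves fitted both directions against DMSO.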

[9] = ATG_FoxO_CIS: Attagene CIS-FACTORIAL HepG2 Assay for human Forkhead box O (FoxO) (AID 2282943); settings: HepG2 Attagene cis-reporter, FoxO element, mRNA; actives raise or lower the signal
Procedure, shortened: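 Human hepatoma HepG2 cells carry transiently introduced reporter transcription units controlled by cis promoter elements. Chemical treatment lasted 24 h, and mRNA signal was compared with DMSO.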

[10] = ATG_GATA_CIS: Attagene CIS-FACTORIAL HepG2 Assay for human GATA Binding Protein (AID 2282944); settings: HepG2 GATA cis-element reporter, Attagene multiplex mRNA; actives raise or lower the signal
Procedure, shortened: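 Endogenous transcription factor activity was captured through cis-promoter-driven reporters in transfected HepG2 cells. After 24 h exposure, reporter transcripts were quantified by RT-PCR with fluorescent capillary electrophoresis, and responses fitted both directions against DMSO.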

[11] = ATG_GLI_CIS: Attagene CIS-FACTORIAL HepG2 Assay for human Zinc Finger Protein GLI1 (AID 2282945); settings: HepG2, Attagene cis-factorial reporter mRNA, GLI element; actives raise or lower the signal
Procedure, shortened: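 Bidirectional curve fits relative to DMSO, using reporter mRNA levels from RT-PCR plus capillary electrophoresis. Cells were HepG2 transiently carrying cis-regulated reporter constructs, harvested 24 h after dosing.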

[12] = ATG_ISRE_CIS: Attagene CIS-FACTORIAL HepG2 Assay for human Interferon Regulatory Factor 1 (IRF1) binding to an Interferon-Stimulated Response Element (ISRE) (AID 2282948); settings: HepG2 ISRE cis-reporter (Attagene), mRNA transcription readout; actives raise or lower the signal
Procedure, shortened: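 Transiently transfected HepG2 cells carrying cis-element reporter units, dosed 24 hours. Reporter mRNA quantified by RT-PCR, fluorescent primer extension, HpaI digestion and capillary electrophoresis. Bidirectional fitting relative to DMSO.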

[13] = ATG_M_32_CIS: Attagene CIS-FACTORIAL HepG2 Assay for M32 Transcription Factor (Internal Marker) (AID 2282949); settings: HepG2 Attagene cis-factorial M32 reporter, mRNA; actives raise or lower the signal;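 note: background control marker of the multiplexed CIS panel rather than a real target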
Procedure, shortened: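 Internal background marker read-out: RT-PCR/capillary electrophoresis fluorescence of reporter transcripts from transiently transfected HepG2 cells after 24 h chemical exposure. Activity fitted bidirectionally relative to DMSO negative control.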

[14] = ATG_M_06_CIS: Attagene CIS-FACTORIAL HepG2 Assay for M06 Transcription Factor (Internal Marker) (AID 2282950); settings: HepG2 Attagene CIS-FACTORIAL M06 internal marker reporter; actives raise or lower the signal
Procedure, shortened: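 Steps: transfect HepG2 with multiplexed cis-element reporter constructs; dose chemical 24 h; extract RNA with DNase treatment; reverse-transcribe, PCR-amplify, 6-FAM label, HpaI digest; separate fragments by capillary electrophoresis. Activity fitted both directions versus DMSO.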

[15] = molecular target: Hypoxia-inducible factor 1-alpha (Homo sapiens) (UniProt Q16665); experiment: ATG_HIF1a_CIS: Attagene CIS-FACTORIAL HepG2 Assay for human Hypoxia Inducible Factor 1 (HIF1A) (AID 2282951); settings: HepG2 Attagene cis-factorial HIF1a reporter transcription; actives raise or lower the signal
Sequence of Hypoxia-inducible factor 1-alpha (Homo sapiens) (Q16665 whole entry, looked up): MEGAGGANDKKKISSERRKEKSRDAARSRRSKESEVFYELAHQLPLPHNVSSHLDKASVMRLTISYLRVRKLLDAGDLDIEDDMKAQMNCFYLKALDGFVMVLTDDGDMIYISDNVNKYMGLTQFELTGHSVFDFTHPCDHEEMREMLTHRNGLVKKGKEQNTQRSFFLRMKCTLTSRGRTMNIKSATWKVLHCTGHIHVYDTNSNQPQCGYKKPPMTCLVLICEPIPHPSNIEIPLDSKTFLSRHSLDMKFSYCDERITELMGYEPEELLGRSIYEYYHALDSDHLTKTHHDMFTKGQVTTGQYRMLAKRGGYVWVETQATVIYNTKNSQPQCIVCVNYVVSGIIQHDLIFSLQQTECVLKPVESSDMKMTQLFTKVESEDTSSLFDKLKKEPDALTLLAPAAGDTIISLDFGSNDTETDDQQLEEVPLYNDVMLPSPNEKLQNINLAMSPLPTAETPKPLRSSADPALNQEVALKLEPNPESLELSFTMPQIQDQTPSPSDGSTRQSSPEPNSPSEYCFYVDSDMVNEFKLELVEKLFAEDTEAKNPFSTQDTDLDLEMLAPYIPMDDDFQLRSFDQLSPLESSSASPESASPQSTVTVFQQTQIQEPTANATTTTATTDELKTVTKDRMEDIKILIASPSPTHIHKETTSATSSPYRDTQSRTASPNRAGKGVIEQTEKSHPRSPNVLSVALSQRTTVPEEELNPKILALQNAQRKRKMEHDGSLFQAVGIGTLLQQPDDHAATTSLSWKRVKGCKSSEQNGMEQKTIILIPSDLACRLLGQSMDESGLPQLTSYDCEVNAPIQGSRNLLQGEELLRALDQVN
Procedure, shortened: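 Fluorescence intensity of capillary-separated, 6-FAM-labelled reporter amplicons gives mRNA induction in HepG2 cells carrying transfected cis-promoter reporter units; cells exposed 24 h, responses fitted up or down from DMSO.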

[16] = molecular target: Hepatocyte nuclear factor 6 (Homo sapiens) (UniProt Q9UBC0); experiment: ATG_HNF6_CIS: Attagene CIS-FACTORIAL HepG2 Assay for human Hepatocyte Nuclear Factor 6 (HNF6) (AID 2282952); settings: HepG2 Attagene cis-factorial HNF6 reporter transcription; actives raise or lower the signal
Sequence of Hepatocyte nuclear factor 6 (Homo sapiens) (Q9UBC0 whole entry, looked up): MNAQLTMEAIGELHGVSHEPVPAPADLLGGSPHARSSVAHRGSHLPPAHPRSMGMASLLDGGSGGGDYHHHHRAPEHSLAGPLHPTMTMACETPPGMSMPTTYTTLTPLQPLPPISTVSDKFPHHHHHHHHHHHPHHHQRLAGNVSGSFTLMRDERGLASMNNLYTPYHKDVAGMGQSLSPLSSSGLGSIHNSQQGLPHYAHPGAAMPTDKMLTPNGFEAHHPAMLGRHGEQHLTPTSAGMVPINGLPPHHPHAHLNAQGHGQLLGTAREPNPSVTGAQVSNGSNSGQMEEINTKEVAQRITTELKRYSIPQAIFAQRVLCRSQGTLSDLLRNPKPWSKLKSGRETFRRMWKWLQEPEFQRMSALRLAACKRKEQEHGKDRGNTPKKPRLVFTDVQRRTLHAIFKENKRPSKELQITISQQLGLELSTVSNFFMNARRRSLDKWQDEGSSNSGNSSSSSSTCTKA
Procedure, shortened: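 HepG2 cells transiently transfected with cis-element-driven multiple reporter transcription units, dosed 24 h; reporter mRNA quantified by RT-PCR, FAM primer extension, HpaI digestion and capillary electrophoresis; bidirectional fit versus DMSO baseline.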

[17] = ATG_MRE_CIS: Attagene CIS-FACTORIAL HepG2 Assay for human Metal Responsive Element (MRE) (AID 2282954); settings: HepG2 MRE cis-reporter transcription, Attagene multiplex; actives raise or lower the signal
Procedure, shortened: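 After a 24 h chemical exposure, transiently transfected HepG2 cells yield RNA whose reporter sequences are amplified, FAM-labelled and sized by capillary electrophoresis. Curves are fitted bidirectionally relative to DMSO.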

[18] = ATG_GRE_CIS: Attagene CIS-FACTORIAL HepG2 Assay for human Glucocorticoid Response Elements (GRE) (AID 2282947); settings: HepG2 GRE cis-reporter, Attagene multiplex mRNA; actives raise or lower the signal
Procedure, shortened: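 Assay uses human hepatoma HepG2 cells transfected with cis-promoter reporter units, exposed 24 h. mRNA from reporters detected by RT-PCR plus capillary electrophoresis; DMSO serves as negative control and baseline.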

[19] = molecular target: Heat shock factor protein 1 (Homo sapiens) (UniProt Q00613); experiment: ATG_HSE_CIS: Attagene CIS-FACTORIAL HepG2 Assay for human Heat Shock Transcription Factor 1 (HSE) (AID 2282953); settings: HepG2 HSE cis-reporter, Attagene RNA transcription; actives raise or lower the signal
Sequence of Heat shock factor protein 1 (Homo sapiens) (Q00613 whole entry, looked up, the tested form may be a part): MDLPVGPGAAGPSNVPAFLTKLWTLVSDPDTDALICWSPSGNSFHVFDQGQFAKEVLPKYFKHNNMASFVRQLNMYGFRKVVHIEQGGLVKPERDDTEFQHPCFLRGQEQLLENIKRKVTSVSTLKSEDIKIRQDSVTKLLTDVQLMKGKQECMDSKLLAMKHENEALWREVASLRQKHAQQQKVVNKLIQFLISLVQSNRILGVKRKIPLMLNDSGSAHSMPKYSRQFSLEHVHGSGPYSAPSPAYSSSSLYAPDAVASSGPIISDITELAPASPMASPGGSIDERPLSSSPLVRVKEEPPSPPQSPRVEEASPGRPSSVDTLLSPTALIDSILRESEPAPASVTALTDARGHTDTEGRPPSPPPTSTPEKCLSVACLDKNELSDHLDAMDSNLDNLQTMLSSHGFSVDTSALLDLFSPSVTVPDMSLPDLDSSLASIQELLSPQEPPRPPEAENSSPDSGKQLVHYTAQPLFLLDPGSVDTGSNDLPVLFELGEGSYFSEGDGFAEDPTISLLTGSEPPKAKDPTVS
Procedure, shortened: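 Cells were transfected with cis-element-driven reporter constructs, dosed for 24 h, then total RNA was reverse-transcribed and reporter cDNA amplified, FAM-labelled and digested with HpaI. Fragments were resolved by capillary electrophoresis; gain or loss was fitted against DMSO.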

Measured: AC50

CC1=CC=C(C(C)C)CC1
not listed: [18] | [19]
inactive: all other assays above

CC(=O)OC/C=C(/C)CCC=C(C)C
inactive: all assays above

O=C(Oc1ccccc1)c1ccccc1C(=O)Oc1ccccc1
not listed: [16]
inactive: all other assays above

O=C(Cl)c1ccc(C(=O)Cl)cc1
inactive: all assays above

CC(C)c1cccc(C(C)C)c1N
not listed: [19]
inactive: all other assays above

CC(C)(c1ccccc1)c1ccc(Nc2ccc(C(C)(C)c3ccccc3)cc2)cc1
inactive: all assays above

N#Cc1ccc(C2CCCc3cncn32)cc1 (stereo unspecified)
active: [6] 25.4 µM
not listed: [18]
inactive: all other assays above

CC(C)OC(=O)c1ccccc1
not listed: [16]
inactive: all other assays above
